The record followed here is the supplement of paper PMC4894684.

Counter-ions that a name gives are not always drawn. ± gives the standard deviation of the averaged measurements.

The test deals with Toxoplasma gondii RH (in HFF). Put plainly: parasite growth relative to the screen mean (all compounds = 100%); higher = less inhibition of parasite growth. Conditions: 5 µM; 72 h; oxygen 21 %. In a few lines: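 Confluent human foreskin fibroblasts in 96-well plates received library compounds by pin transfer at 5 µM final, taken from 10 mM DMSO stocks. Within 2 h the cells were infected with RH β-Gal–GFP Toxoplasma at MOI 1:5 and cultured 72 h at 21% O2. A CPRG β-Gal assay read against in-plate standard curves gave parasite number, and growth is stated relative to the screen mean, where all compounds = 100%, averaged across two screens.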
Consider `CCC(C)N(C)C(=O)c1cc2ccccc2c(-c2ccccc2Cl)n1` (stereo not drawn), for which the parasite growth was 85.5 ± 33%.

Consider `COc1cc(N)c(Cl)cc1C(=O)OCCCN1CCCCC1`, for which the parasite growth was 109 ± 2.2%. `N#Cc1ccc(NCCNCC(=O)N2CCC[C@H]2C#N)nc1` [NVP DPP 728 dihydrochloride]: the parasite growth was 81.5 ± 3.9%. The figure for `CNC(=O)c1cc2c(cn1)[nH]c1ccccc12` is 124 ± 19%; for `C[C@H](NC[C@H](O)CP(=O)(O)CC1CCCCC1)c1ccc(Cl)c(Cl)c1` it is 129 ± 36%.

`Cc1ccc(C(=O)Nc2ccc(S(=O)(=O)O)c3cc(S(=O)(=O)O)cc(S(=O)(=O)O)c23)cc1NC(=O)c1cccc(NC(=O)Nc2cccc(C(=O)Nc3cc(C(=O)Nc4ccc(S(=O)(=O)O)c5cc(S(=O)(=O)O)cc(S(=O)(=O)O)c45)ccc3C)c2)c1` [Suramin hexasodium salt] returned a parasite growth of 90 ± 22%. The molecule `CN/C(=N\c1ccc(C2=NNC(=O)CC2C)cc1)NC#N` (stereo not drawn) [Siguazodan] registered a parasite growth of 130 ± 23%. For the molecule `C=C1/C(=C\C=C2/CCC[C@]3(C)[C@@H]([C@H](C)/C=C/[C@@H](O)C4CC4)CC[C@@H]23)C[C@@H](O)C[C@@H]1O` [Calcipotriol], the parasite growth amounted to 81.2 ± 8.2%. In the case of `O=C1CC2(CCCC2)CC(=O)N1CCCCNCC1COc2ccccc2O1` (stereo not drawn), the parasite growth amounted to 156 ± 5.8%.

`c1ccc(N2CCN(Cc3nc4ccccc4[nH]3)CC2)nc1` [ABT 724 trihydrochloride] gave a parasite growth of 98.1 ± 12%. The figure for `C[C@](N)(Cc1ccc(O)c(O)c1)C(=O)O` [L-(-)- α-Methyldopa] is 146 ± 39%.

On to `CCCC[C@@H](C=O)NC(=O)[C@H](CC(C)C)NC(=O)OCc1ccccc1` [Calpeptin], for which the parasite growth was 19.9 ± 4.8%. Take `CCCCN1CCC(CCC(=O)c2cc(Cl)c(N)cc2OC)CC1`: the parasite growth came out at 67.2 ± 14%.
